# High-throughput results as filed in PubChem BioAssay.
# hNpr1 antagonist – Natriuretic polypeptide receptor (hNpr1) antagonism - Primary qHTS; Atrial natriuretic peptide receptor 1 (Homo sapiens), P16066; HEK293 hNpr1 GloSensor cGMP, ANP-stimulated luminescence; Potency, µM (doses to about 46.3 µM), for inactives: at the highest dose activity change, negative = inhibition, most hits filed as inhibitors; actives 1.6% (n = 76,000); AID 1347048, 2019; calls by dose curve; also: nearly all actives have a fitted effect of over 60% in size
#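 HEK293 cells stably expressing human Npr1 and cGMP GloSensor pGS-40F, loaded 2 h with 2% GloSensor reagent, given compound 30 min at room temperature. Luminescence read before and 20 min after 0.1 nM hNppA.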
# GPT2 inhibitor – Primary qHTS assay for inhibitors of Glutamate pyruvate transaminase 2 (GPT2). Potency, µM (series often up to 57.7 µM), without a hit: at the top dose activity change, negative = inhibition, usual class: inhibitors. Recombinant GPT2, coupled pyruvate oxidase/HRP Amplex Red fluorescence. actives 0.25% (n = 100,000); also: nearly all actives have a fitted effect of over 60% in size
#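 Recombinant GPT2 (10ng/uL) with 250uM a-KG and 2mM L-alanine, 30 min at room temperature, in HEPES pH 7.5 buffer. Pyruvate detected by pyruvate oxidase/HRP/Amplex Red fluorescence after 30 min in the dark; AOA (50uM) as positive control.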
# Luciferase inh – Firefly luciferase inhibition profiling of diverse chemical library using quantitative high-throughput screening; actives 2.5% (n = 76,000); purified P. pyralis luciferase, luminescence, biochemical; Potency, µM (highest dose often 115 µM), usual class: inhibitors; Luciferin 4-monooxygenase (Photinus pyralis), P08659; also: nearly all actives have a fitted effect of over 65% in size
#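 Inhibitors were tested against purified firefly luciferase in a biochemical, low-substrate format (both substrates at 10uM) and luminescence measured with a CCD imager.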
# HEK293 tox – Cytotoxic Profiling in HEK 293 Cell Line of Diverse Libraries Using Quantitative High-Throughput Screening; HEK 293 viability, ATP luminescence (CellTiter-Glo), 48-72 h; Potency, µM (highest dose often 115 µM), for inactives: top-dose activity change, negative = cytotoxicity, usual class: inhibitors; actives 6.6% (n = 94,000); AID 1345083, 2018; also: nearly all actives have a fitted effect of over 60% in size
#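 HEK 293 cells seeded at 250 cells/well were exposed to compound for 48 or 72 hr at 37 degree Celsius. Viability taken as ATP content by CellTiter-Glo luminescence.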
# 3T3 cytotox – Cytotoxic Profiling in NIH 3T3 Cell Line of Diverse Libraries Using Quantitative High-Throughput Screening. Potency, µM (doses to about 96.7 µM), inactives show at the highest dose activity change, negative = cytotoxicity, hits mostly inhibitors. actives 4.3% (n = 94,000). NIH 3T3 viability, CellTiter-Glo ATP luminescence, 48-72 h. AID 1345082, 2018; also: nearly all actives have a fitted effect of over 55% in size
#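 Cells were seeded at 400 per well, treated with pin-transferred compound, and kept 48 or 72 hr at 37 °C before CellTiter-Glo addition and luminescence imaging of cellular ATP.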
# * marks the source's active call; other numbers are inactive results; i = inactive; ? = inconclusive; . = no result given; [ ] = dose if it differs, or a comment. Most compounds without a hit are left out; they make up all but 10% or so of the library. Unless noted, calls follow the shape of the dose curve; as a rule, active = well fitted curve in the direction sought with a large enough effect; inconclusive = small, poorly fitted or top-dose-only effect, or another doubt; inactive = no such curve, though single readings can be large; an effect the other way counts as inactive or inconclusive. % is scaled to controls: 0 for no effect and ±100 for the full control effect; potency is read from the fitted curve at half-maximal effect.
SMILES,hNpr1 antagonist,GPT2 inhibitor,Luciferase inh,HEK293 tox,3T3 cytotox
O=C(NC1CC1)c1ccc2oc(-c3ccncc3)nc2c1,.,-3%[88.5 µM],.,?,?
Cc1cc(C)cc(-c2ccc(CN3CCCC3C(=O)NC3CC3)cc2)c1 (stereo not given),.,2%,.,50µM*,?
COCCNC(=O)[C@@H](C)C1CC[C@@]2(C)Cc3sc(NC(=O)CN(C)C)nc3[C@@H](C)[C@@H]2[C@H]1O (stereo not given in full),-9%,5%,20µM*,-18%,1%
O=S(=O)(c1ccccc1)N1CCCC(c2nc(CCOCc3ccccc3)no2)C1 (stereo not given),.,-5%,.,?,?
CC(C)OC(=O)N1CCC(COc2ccc3c(cnn3CCC(=O)O)c2)CC1,0%[70.6 µM],i,?,-32%[172 µM],28µM*
COc1ccc(OC)c(-c2noc(Nc3cccc(F)c3)n2)c1,-5%,i,i,?,-12%
O=C(NCc1cccs1)c1csc(N2CCN(c3ccc(F)cc3)CC2)n1,?,i,i,32µM*,?
Cc1ccccc1NCc1nc2c(n1Cc1ccccc1)C(=O)N(CCOc1ccccc1)CCN2,-19%,-14%,i,?,32µM*
O=C(NC1CCN(Cc2ccccc2)CC1)c1nn(CC2CC2)c2c1CNCC2,.,3%,.,?,?
COc1cccc(-c2cc3c(=O)n(CCNC(=O)c4c(F)cccc4F)ccn3n2)c1,-13%,i,7.9µM*,1%,-23%
Cc1ccc(Nc2ccnc(N3CC4CCC(C3)N4CC(F)(F)F)n2)cc1,.,?,.,40µM*,28µM*
O=C1Cc2c(-c3ccc(N4CCOCC4)cc3)n[nH]c2CN1CCc1ccncc1,-10%[70.6 µM],i,?,-18%[172 µM],79µM*
O=C(N[C@H]1CCN2C(=O)c3cc(Br)ccc3NC(=O)[C@@H]2C1)c1ccco1,2%[70.6 µM],-5%[88.5 µM],i,?,89µM*
CCOCCNC(=O)C1CCCN1C(=O)c1cccc(-c2cccc(OC)c2)c1 (stereo not given),.,?,.,-29%,-23%
C#CCNC(=O)C1CCCN1C(=O)c1cccc(-c2ccccn2)c1 (stereo not given),.,-3%[88.5 µM],.,-12%[172 µM],-21%[138 µM]
COc1ccc(-c2[nH]nc3ncc(C(=O)N4C[C@@H](C)O[C@@H](C)C4)nc23)c(C)c1,8%[70.6 µM],4%[88.5 µM],i,?,?
CSc1ccc(-c2cccc(C(=O)NCCN[S+](=O)([O-])c3cccs3)c2)cc1,.,i,.,?,?
COc1ccc(Cn2c(=O)c(C(=O)N3CCN(Cc4ccccc4)CC3)nc3cccnc32)cc1,.,i,.,?,?
O=C(Nc1ccc(Cl)cc1)Nc1cccc(-c2cccc(N3CCCC3)n2)c1,.,-8%,.,.,.
O[C@H]1[C@H](NCc2ccc(-c3ccccc3)cc2)[C@H]2CO[C@H](O2)[C@@H]1Sc1ccccc1,?,-27%[88.5 µM],i,40µM*,63µM*
COc1ccc(NC(=O)[C@@H]2C[C@H](c3ccc(F)cc3)N(Cc3csc(C)n3)C2)cc1OC,-3%,4%,i,?,?
c1cnc2nc(-c3ccncc3)[nH]c2c1,-2%[70.6 µM],-9%[88.5 µM],i,-20%[230 µM],?
CC#CCn1cc2c3c(cccc31)[C@H](CC(C)C)N[C@H](C(=O)NCc1cccs1)C2,-15%[70.6 µM],0%[88.5 µM],i,71µM*,?
O=C(Nc1cccc(Cl)c1)c1ccc2oc(-c3ccccn3)nc2c1,.,-3%,.,?,-24%
COC(=O)NC1CCCN(Cc2ccc(-c3cc(C)cc(C)c3)cc2)C1 (stereo not given),.,-30%[88.5 µM],.,40µM*,45µM*
SMILES,hNpr1 antagonist,GPT2 inhibitor,Luciferase inh,HEK293 tox,3T3 cytotox
CNC(=O)CCn1ncc2cc(OCc3ccccc3-c3ccc(F)cc3C)ccc21,-22%[70.6 µM],3%[88.5 µM],i,?,50µM*
CCN1C(=O)CCN(Cc2cn(C)c3ccccc23)CC12CCOCC2,.,i,.,79µM*,?
N#Cc1cccnc1N1CCCC(CO)(CCCc2ccccc2)C1 (stereo not given),-3%,1%,i,?,?
Cc1ccnc(NC(=O)C2CC(=O)N(c3n[nH]c4cccc(F)c34)C2)c1 (stereo not given),-6%,-17%,i,28µM*,?
CC(=O)c1cccc(NC(=O)Cn2c(-c3ccccc3)nc(C)cc2=O)c1,-2%,i,i,?,-12%
C=CCNC(=O)[C@@H]1Cc2cn(CC#CC)c3cccc(c23)[C@H](CC(C)C)N1,0%[70.6 µM],-9%[88.5 µM],i,?,?
Cc1ccc(Cn2ccn3nc(-c4ccccc4)c(CO)c3c2=O)cc1,?,i,?,?,?
Cc1ccc(C(=O)N2CCCN(c3ccnc4ccnn34)CC2)cc1,.,-10%,.,?,-23%
COc1ccc(-c2ccc3ncc(Nc4cnccn4)n3n2)cc1OC,4%[70.6 µM],?,i,?,25µM*
O=C(c1cc2cc(F)ccc2[nH]1)N1CCC(CO)(CCCc2ccccc2)CC1,-15%,-10%,i,?,?
COc1ccc(Nc2ccc3c(n2)CN(Cc2ccccc2F)C(=O)CO3)cc1,?,-21%[88.5 µM],i,63µM*,?
O=C(c1ccc2ccccc2n1)N1CC(c2nnc(-c3ccncc3)o2)C2(CCOCC2)C1 (stereo not given),-12%,i,i,-4%,-2%
Cc1cc(C)c(C#N)c(-c2ccc(C(C)N3CCOCC3)cc2)n1 (stereo not given),?,2%,i,?,?
O=C(CCc1c[nH]c2ccccc12)N1CCC(Cc2nc(-c3ccncc3)n[nH]2)CC1,.,i,.,-29%,?
